Measured values published in PubChem BioAssay (NCATS).
Inconclusive results are not listed. Activity calls are given as the source filed them. Unless noted, calls follow the shape of the full dose curve.

How the values were obtained:
[1] = biological target: Bile acid receptor (Homo sapiens) (UniProt Q96RI1); experiment: qHTS assay for small molecule agonists of farnesoid X receptor signaling (AID 588527); details: HEK293T FXR-UAS-bla, beta-lactamase ratio, 16 h; activation: stronger effect = higher value;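 also: series mostly up to about 77 µM; 0% = vehicle basal and 100% = reference agonist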
Method in brief: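 Read-out: beta-lactamase reporter fluorescence with CCF4 substrate in GeneBLAzer FXR-UAS-bla HEK293T cells, after 16 h compound exposure at 37 C. Response scaled between DMSO basal (0%) and chenodeoxycholic acid at 100 uM (100%).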

[2] = biological target: Glucocorticoid receptor (Homo sapiens) (UniProt P04150); experiment: qHTS assay for small molecule agonists of glucocorticoid receptor signaling (AID 588532; active = well fitted curve in the direction sought with a large enough effect in the signal ratio, with a control signal flat; the % refers to the signal ratio;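 also: 100% = dexamethasone at 0.1 µM and 0% = DMSO only wells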); details: HeLa MMTV-bla, beta-lactamase ratio, agonist, 18 h; activation: stronger effect = higher value, percent of dexamethasone control, DMSO zero
Method in brief: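 MMTV-bla HeLa beta-lactamase reporter cells in 1% charcoal/dextran FBS medium, compounds up to 92 uM for 18 h at 37 C, CCF4 readout; normalized to 0.1 uM dexamethasone (100%), EC50 and efficacy from Hill fits.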

[3] = biological target: Glucocorticoid receptor (Homo sapiens) (UniProt P04150); experiment: qHTS assay for small molecule antagonists of glucocorticoid receptor signaling (AID 588533; active = well fitted inhibition curve with a large enough effect in the signal ratio, with a control signal flat, not every such curve was filed as active; the % refers to the signal ratio;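 also: cells stimulated with 2 nM dexamethasone as agonist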; also: potency is read from the fitted curve at half-maximal effect)
Method in brief: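 Antagonist-mode qHTS: compound titrations added to GRE-bla HeLa cells, then dexamethasone 2 nM final; 18 h, 37 C. CCF4 FRET fluorescence normalized to dexamethasone and DMSO; IC50 from Hill fit.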

[4] = biological target: Peroxisome proliferator-activated receptor delta (Homo sapiens) (UniProt Q03181); experiment: qHTS assay for small molecule agonists of peroxisome proliferator-activated receptor delta signaling (AID 588534);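 also: 0% = DMSO basal wells and 100% = positive control agonist at 10 µM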
Method in brief: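 Titration series tested in agonist mode on beta-lactamase reporter cells; 18 hrs at 37 C after a 5 hr pre-incubation. Readout: CCF4 fluorescence, 2 hrs RT. Hill equation gives EC50 and maximal response.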

[5] = qHTS assay for small molecule antagonists of peroxisome proliferator-activated receptor delta signaling (AID 588535; active = well fitted inhibition curve with a large enough effect in the signal ratio, with a control signal flat, not every such curve was filed as active; the % refers to the signal ratio; also: potency is read from the fitted curve at half-maximal effect;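 as to max response: cells co-treated with a PPAR-delta agonist as stimulator during compound exposure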); details: HEK293T PPARd-UAS-bla, beta-lactamase FRET ratio, 18 h; 460 nm channel
Method in brief: (§1)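 Beta-lactamase reporter read-out (405 nm excitation, 460/530 nm emission) after CCF4 loading for 2 hrs at RT. HEK293T PPAR-delta-UAS-bla cells, 2% charcoal/dextran FBS, compounds for 18 hrs at 37 C. Hill fit gave IC50 and efficacy.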

[6] = biological target: Peroxisome proliferator-activated receptor delta (Homo sapiens) (UniProt Q03181); experiment: as above
Method in brief: as §1

[7] = biological target: Peroxisome proliferator-activated receptor gamma (Homo sapiens) (UniProt P37231); experiment: qHTS assay for small molecule agonists of peroxisome proliferator-activated receptor gamma signaling (AID 588536; active = well fitted curve in the direction sought with a large enough effect in the signal ratio, with a control signal flat, not every such curve was filed as active; the % refers to the signal ratio;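 also: 0% = DMSO basal wells and 100% = rosiglitazone at 2 µM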)
Method in brief: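 Beta-lactamase reporter read-out: CCF4 fluorescence (ex 405, em 460/530 nm) after 2 h at RT. HEK293 GeneBLAzer cells were treated for 16 h at 37 C. Hill fits gave EC50 and efficacy versus 2 uM rosiglitazone (100%) and DMSO (0%).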

[8] = biological target: Peroxisome proliferator-activated receptor gamma (Homo sapiens) (UniProt P37231); experiment: qHTS assay for small molecule antagonists of peroxisome proliferator-activated receptor gamma signaling (AID 588537; active = well fitted inhibition curve with a large enough effect in the signal ratio, with a control signal flat, not every such curve was filed as active; the % refers to the signal ratio;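 also: reporter cells co-stimulated with 50 nM rosiglitazone agonist during compound treatment; % of control where 0% means no effect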)
Method in brief: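 Read-out: CCF4 fluorescence (ex 405, em 460/530 nm) after 2 h at RT. Cells were HEK293 carrying a UAS-bla reporter and treated 16 h at 37 C with compound plus rosiglitazone (50 nM final). Normalized to rosiglitazone and DMSO.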

[9] = biological target: Vitamin D3 receptor (Homo sapiens) (UniProt P11473); experiment: qHTS assay for small molecule agonists of vitamin D receptor signaling (AID 588543);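 also: 0% = DMSO basal and 100% = reference agonist control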
Method in brief: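 qHTS in agonist mode: compound titrations stimulate a VDR-driven β-lactamase reporter in HEK293T cells over 16 h at 37 °C. Response normalized to 50 nM 1α,25-dihydroxyvitamin D3 = 100%, DMSO = 0%; Hill fitting gives EC50 and maximal response.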

[10] = qHTS assay for small molecule agonists of retinoid X receptor alpha signaling (AID 588544); details: HEK293T RXRa-UAS-bla, beta-lactamase reporter, 18 h; 530 nm emission; also: potency is read from the fitted curve at half-maximal effect;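 as to activation: 0% = DMSO basal wells and 100% = reference agonist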
[11] = biological target: Retinoic acid receptor RXR-alpha (Homo sapiens) (UniProt P19793); experiment: as above
[12] = biological target: Thyroid hormone receptor beta (Homo sapiens) (UniProt P10828); experiment: qHTS assay for small molecule agonists of thyroid hormone receptor beta signaling (AID 588545);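 also: 0% = DMSO only and 100% = 10 nM T3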
Method in brief: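 TR-UAS-bla GripTite HEK 293 cells (2500/well, medium with 2% charcoal/dextran FBS) were treated in agonist mode for 18 h at 37 C, titrated. Beta-lactamase was read by CCF4 ratio after 2 h; normalized to 10 nM T3 (100%) and DMSO, Hill-fitted for EC50 and efficacy.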

[13] = qHTS assay for small molecule antagonists of retinoid X receptor alpha signaling (AID 588546; active = well fitted inhibition curve with a large enough effect in the signal ratio, with a control signal flat, not every such curve was filed as active; the % refers to the signal ratio; also: potency is read from the fitted curve at half-maximal effect;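 as to max response: cells stimulated with 9-cis-retinoic acid as agonist; % is scaled to controls: 0 for no effect and ±100 for the full control effect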); details: HEK293T RXRa-UAS-bla, beta-lactamase ratio, antagonist mode; measured here: W530 green channel, cytotoxicity proxy
Method in brief: (§2)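 Beta-lactamase reporter inhibition, read as CCF4 fluorescence ratio (ex 405, em 460/530 nm) after 2 h at RT. HEK293T UAS-bla cells, 2500/well, were stimulated with 9-cis-RA at 500 or 100 nM final alongside test compound for 18 h at 37 C.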

[14] = biological target: Thyroid hormone receptor beta (Homo sapiens) (UniProt P10828); experiment: qHTS assay for small molecule antagonists of thyroid hormone receptor beta signaling (AID 588547; active = well fitted inhibition curve with a large enough effect in the signal ratio, with a control signal flat, not every such curve was filed as active; the % refers to the signal ratio;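 also: cells stimulated with 0.4 nM T3 agonist during compound exposure; series mostly up to about 77 µM; % is scaled to controls: 0 for no effect and ±100 for the full control effect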); details: TR-UAS-bla HEK293, beta-lactamase ratio, antagonist mode, 18 h
Method in brief: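 TR-UAS-bla GripTite HEK293 cells in 2% charcoal/dextran FBS medium; compounds 0.59 nM to 92 uM with T3 at 0.4nM final, 18 h at 37 C. Beta-lactamase read by CCF4 fluorescence (460/530 nm); Hill fits gave IC50 and efficacy.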

[15] = qHTS assay for small molecule activators of the p53 signaling pathway (AID 651743; active = well fitted activation curve with a large enough effect in the signal ratio, not every such curve was filed as active; the % refers to the signal ratio; also: series mostly up to about 92 µM; % of control where 0% means no effect); details: HCT-116 p53RE-bla, beta-lactamase FRET ratio, 16 h; activation: stronger effect = higher value
Method in brief: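 Reporter: beta-lactamase driven by p53 response elements, stably integrated in HCT-116 cells. Cells seeded at 4,000/well, 5 h preincubation, compound (DMSO) 16 h at 37 C; B/G FRET substrate 2 h RT; fluorescence intensity read.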

[16] = qHTS assay for environmental chemicals that activate the Aryl hydrocarbon Receptor (AhR) signaling pathway (AID 651777; active = well fitted curve in the direction sought with a large enough effect; an effect the other way counts as inactive or inconclusive; also: % of control where 0% means no effect; nearly all actives have a fitted effect of over 15% in size); details: 1A2-DRE human hepatoma cells, luciferase, 24 h; activation: stronger effect = higher value
Method in brief: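 Quantitative HTS in stably transfected human liver-derived cells whose luciferase gene sits downstream of the CYP1A2 promoter and dioxin response element. After 24 hr exposure at 37 C, One-Glo luminescence was measured.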

[17] = biological target: Peroxisome proliferator-activated receptor alpha (Homo sapiens) (UniProt Q07869); experiment: qHTS assay for small molecule agonists of the peroxisome proliferator-activated receptor alpha (PPARalpha) signaling pathway (AID 651778; active = well fitted curve in the direction sought with a large enough effect; an effect the other way counts as inactive or inconclusive; also: potency is read from the fitted curve at half-maximal effect; as to max response: % of control where 0% means no effect); details: PathHunter PPARalpha complementation, chemiluminescence, 6 h; max response: stronger effect = higher value
Method in brief: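 Enzyme-fragment complementation assay in which ligand-bound PPARalpha translocates and forms an active enzyme that generates chemiluminescence. Cells were plated overnight, exposed to compound for 6 hr at 37 C, and then given detection reagent for 60 min at room temperature.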

[18] = qHTS assay for small molecule agonists of the antioxidant response element (ARE) signaling pathway measured by Nrf2-dependant transcriptional activity (AID 720636; active = well fitted curve in the direction sought with a large enough effect in the repeat runs; an effect the other way counts as inactive or inconclusive; also: % of control where 0% means no effect)
Method in brief: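 Quantitative HTS format in HepG2 cells stably expressing an ARE-luciferase reporter; 16 hr compound treatment at 37 C, luciferase signal detected with ONE-Glo.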

[19] = qHTS assay for small molecule agonists of the antioxidant response element (ARE) signaling pathway measured by Nrf2-dependant transcriptional activity - cell viability counter screen (AID 720653; active = well fitted curve in the direction sought with a large enough effect in the repeat runs; an effect the other way counts as inactive or inconclusive; also: % is scaled to controls: 0 for no effect and ±100 for the full control effect); details: ARE-bla HepG2 viability, CellTiter-Glo ATP luminescence, 16 h; max response: stronger effect = lower value
Method in brief: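 ARE-bla HepG2 cells treated with compounds for 16 h at 37C; this counter screen measures viability as intracellular ATP by CellTiter-Glo luminescence after 30 min at room temperature.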

[20] = qHTS assay for cell viability of HEK293 cells (AID 743288; active = well fitted curve in the direction sought with a large enough effect; an effect the other way counts as inactive or inconclusive; also: nearly all actives have a fitted effect of over 50% in size; also: potency is read from the fitted curve at half-maximal effect); details: ATP luminescence (CellTiter-Glo), 18 h; max response: stronger effect = lower value
Method in brief: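 Quantitative high-throughput screen: compounds were pinned onto parental HEK293 cells (2,000 per well) after a minimum 5 h settling at 37 C, incubated 18 h at 37 C, and intracellular ATP measured by luciferase luminescence.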

[21] = biological target: Nuclear receptor subfamily 1 group I member 2 (Rattus norvegicus) (UniProt Q9R1A7); experiment: qHTS assay for small molecule activators of the rat pregnane X receptor (rPXR) signaling pathway (AID 651751; call rule not given here; also: 0% is about no effect); details: rPXR reporter cells, luciferase (One-Glo), 24 h
[22] = qHTS assay for small molecule activators of the human pregnane X receptor (PXR) signaling pathway (AID 720659; call rule not given here; also: 0% is about no effect)
[23] = biological target: Retinoic acid receptor RXR-alpha (Homo sapiens) (UniProt P19793); experiment: qHTS assay for small molecule antagonists of retinoid X receptor alpha signaling (AID 588546); details: HEK293T RXRa-UAS-bla, beta-lactamase ratio, antagonist mode; also: potency is read from the fitted curve at half-maximal effect;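 as to max response: cells stimulated with 9-cis-retinoic acid as agonist; % is scaled to controls: 0 for no effect and ±100 for the full control effect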
Method in brief: as §2

[24] = qHTS assay for small molecule agonists of the antioxidant response element (ARE) signaling pathway (AID 651741; active = well fitted activation curve with a large enough effect in the signal ratio; the % refers to the signal ratio; also: potency is read from the fitted curve at half-maximal effect)
Method in brief: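 HepG2 ARE-bla reporter cells, 2,000/well; 5 h settle at 37 C/5% CO2; compound pin transfer (23 nL, DMSO); 16 h at 37 C; LiveBLAzer B/G FRET substrate, 2 h RT; fluorescence intensity read.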

[25] = qHTS assay for small molecule activators of the nuclear factor-kappa B (NF-kB) signaling pathway (AID 651749; active = well fitted activation curve with a large enough effect in the signal ratio; the % refers to the signal ratio; also: series mostly up to about 77 µM; % of control where 0% means no effect); details: NF-kB-bla ME-180 cells, beta-lactamase FRET ratio, 16 h; activation: stronger effect = higher value
Method in brief: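 NF-kB-bla ME-180 cells, 2,000/well; 23 nL compound or DMSO pinned; 16 hr, 37C/5% CO2; beta-lactamase FRET read-out.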

[26] = qHTS assay for cell viability of the p53RE-bla HCT-116 cell line (AID 743292; active = well fitted curve in the direction sought with a large enough effect; an effect the other way counts as inactive or inconclusive; also: % is scaled to controls: 0 for no effect and ±100 for the full control effect; nearly all actives have a fitted effect of over 55% in size)
Method in brief: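 Viability of compound-treated p53RE-bla HCT-116 cells is taken from ATP-dependent luciferase luminescence. Treatment lasts 16 h at 37 C after a 5 h settling period; detection follows 30 min at room temperature.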

Peroxisome proliferator-activated receptor gamma (Homo sapiens), sequence (P37231 whole entry, looked up): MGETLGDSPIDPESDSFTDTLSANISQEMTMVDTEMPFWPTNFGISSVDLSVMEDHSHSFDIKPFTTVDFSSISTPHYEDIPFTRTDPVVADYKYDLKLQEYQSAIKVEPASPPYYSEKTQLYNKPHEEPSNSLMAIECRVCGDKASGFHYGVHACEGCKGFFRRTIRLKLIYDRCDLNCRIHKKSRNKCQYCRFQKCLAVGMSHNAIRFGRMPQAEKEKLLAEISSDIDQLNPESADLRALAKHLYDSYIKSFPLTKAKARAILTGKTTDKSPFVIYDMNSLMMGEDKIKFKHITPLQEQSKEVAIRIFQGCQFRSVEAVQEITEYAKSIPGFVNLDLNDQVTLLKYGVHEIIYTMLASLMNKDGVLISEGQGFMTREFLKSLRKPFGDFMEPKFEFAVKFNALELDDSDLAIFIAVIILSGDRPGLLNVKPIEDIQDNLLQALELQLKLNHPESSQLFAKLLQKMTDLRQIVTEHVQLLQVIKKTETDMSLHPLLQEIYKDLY
Peroxisome proliferator-activated receptor delta (Homo sapiens), sequence (Q03181 whole entry, looked up): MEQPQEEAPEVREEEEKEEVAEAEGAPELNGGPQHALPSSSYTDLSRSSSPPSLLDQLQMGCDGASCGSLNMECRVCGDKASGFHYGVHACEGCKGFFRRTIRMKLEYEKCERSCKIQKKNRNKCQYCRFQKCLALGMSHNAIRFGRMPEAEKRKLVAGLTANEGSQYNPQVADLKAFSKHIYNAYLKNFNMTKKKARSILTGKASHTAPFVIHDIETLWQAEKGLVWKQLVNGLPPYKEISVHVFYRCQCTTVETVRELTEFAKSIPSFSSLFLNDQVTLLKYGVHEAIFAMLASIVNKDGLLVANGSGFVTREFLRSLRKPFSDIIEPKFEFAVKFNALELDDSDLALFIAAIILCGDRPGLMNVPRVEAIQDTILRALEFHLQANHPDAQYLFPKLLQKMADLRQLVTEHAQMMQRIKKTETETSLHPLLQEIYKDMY
Peroxisome proliferator-activated receptor alpha (Homo sapiens), sequence (Q07869 whole entry, looked up, the tested form may be a part): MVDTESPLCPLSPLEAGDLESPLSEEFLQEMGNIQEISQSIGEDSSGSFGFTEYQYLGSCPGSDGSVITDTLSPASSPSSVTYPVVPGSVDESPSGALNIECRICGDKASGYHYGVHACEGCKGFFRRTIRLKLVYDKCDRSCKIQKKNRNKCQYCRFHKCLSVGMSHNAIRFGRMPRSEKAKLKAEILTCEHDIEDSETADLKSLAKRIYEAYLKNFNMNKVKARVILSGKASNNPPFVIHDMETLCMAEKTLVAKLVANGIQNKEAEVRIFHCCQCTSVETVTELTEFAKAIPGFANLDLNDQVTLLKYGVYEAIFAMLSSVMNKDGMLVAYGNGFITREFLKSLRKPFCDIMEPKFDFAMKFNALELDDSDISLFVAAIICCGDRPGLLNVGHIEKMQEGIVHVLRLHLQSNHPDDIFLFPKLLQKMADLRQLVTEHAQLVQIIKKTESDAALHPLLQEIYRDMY
Thyroid hormone receptor beta (Homo sapiens), sequence (P10828 whole entry, looked up): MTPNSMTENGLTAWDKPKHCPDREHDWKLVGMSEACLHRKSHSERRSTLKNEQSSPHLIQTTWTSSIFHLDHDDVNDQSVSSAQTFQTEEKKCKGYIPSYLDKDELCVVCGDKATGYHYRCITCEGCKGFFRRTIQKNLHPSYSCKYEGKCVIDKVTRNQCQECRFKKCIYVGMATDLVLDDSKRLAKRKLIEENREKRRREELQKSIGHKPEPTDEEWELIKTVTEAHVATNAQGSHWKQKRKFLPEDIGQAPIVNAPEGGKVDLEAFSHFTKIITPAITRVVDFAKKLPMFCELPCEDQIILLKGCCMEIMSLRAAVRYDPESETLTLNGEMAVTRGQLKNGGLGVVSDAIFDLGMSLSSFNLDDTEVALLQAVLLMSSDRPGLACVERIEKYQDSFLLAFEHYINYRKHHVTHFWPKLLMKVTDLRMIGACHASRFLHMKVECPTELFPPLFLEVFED
Bile acid receptor (Homo sapiens), sequence (Q96RI1 whole entry, looked up): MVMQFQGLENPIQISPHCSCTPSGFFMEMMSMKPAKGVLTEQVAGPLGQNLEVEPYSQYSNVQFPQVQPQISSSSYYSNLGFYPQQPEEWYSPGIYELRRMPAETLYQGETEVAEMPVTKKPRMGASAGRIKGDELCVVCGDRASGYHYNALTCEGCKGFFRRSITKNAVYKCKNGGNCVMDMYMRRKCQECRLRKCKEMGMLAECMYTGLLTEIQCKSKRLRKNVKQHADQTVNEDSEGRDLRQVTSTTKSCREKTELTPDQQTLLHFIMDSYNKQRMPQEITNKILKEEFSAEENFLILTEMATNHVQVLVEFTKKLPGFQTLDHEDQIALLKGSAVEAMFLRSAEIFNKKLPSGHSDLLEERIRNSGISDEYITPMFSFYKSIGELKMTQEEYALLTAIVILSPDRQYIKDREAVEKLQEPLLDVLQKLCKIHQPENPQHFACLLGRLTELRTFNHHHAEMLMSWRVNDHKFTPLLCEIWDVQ
Nuclear receptor subfamily 1 group I member 2 (Rattus norvegicus), sequence (Q9R1A7 whole entry, looked up): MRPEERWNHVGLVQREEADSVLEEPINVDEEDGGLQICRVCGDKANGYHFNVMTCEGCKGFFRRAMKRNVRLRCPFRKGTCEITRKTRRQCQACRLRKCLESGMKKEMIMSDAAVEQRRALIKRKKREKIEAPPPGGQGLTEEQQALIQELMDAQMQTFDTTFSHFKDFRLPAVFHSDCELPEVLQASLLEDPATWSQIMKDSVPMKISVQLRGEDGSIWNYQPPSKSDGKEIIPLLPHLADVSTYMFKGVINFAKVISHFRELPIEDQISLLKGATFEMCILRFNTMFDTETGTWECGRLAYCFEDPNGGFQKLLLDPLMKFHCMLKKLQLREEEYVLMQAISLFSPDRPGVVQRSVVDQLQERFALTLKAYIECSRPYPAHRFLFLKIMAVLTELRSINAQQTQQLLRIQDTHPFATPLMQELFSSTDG
Retinoic acid receptor RXR-alpha (Homo sapiens), sequence (P19793 whole entry, looked up): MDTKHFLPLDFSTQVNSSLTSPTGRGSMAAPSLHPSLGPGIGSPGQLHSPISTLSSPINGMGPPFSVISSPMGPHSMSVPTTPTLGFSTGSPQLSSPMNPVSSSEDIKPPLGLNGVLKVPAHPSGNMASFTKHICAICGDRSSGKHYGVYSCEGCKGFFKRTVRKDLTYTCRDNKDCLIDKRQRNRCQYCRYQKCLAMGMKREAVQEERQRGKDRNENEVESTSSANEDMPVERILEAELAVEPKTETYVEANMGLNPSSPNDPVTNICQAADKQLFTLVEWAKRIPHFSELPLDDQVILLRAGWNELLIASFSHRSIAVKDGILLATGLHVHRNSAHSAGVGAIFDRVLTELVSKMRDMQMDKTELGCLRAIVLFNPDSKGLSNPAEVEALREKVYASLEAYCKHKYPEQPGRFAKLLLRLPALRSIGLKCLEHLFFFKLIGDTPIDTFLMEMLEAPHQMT
Glucocorticoid receptor (Homo sapiens), sequence (P04150 whole entry, looked up): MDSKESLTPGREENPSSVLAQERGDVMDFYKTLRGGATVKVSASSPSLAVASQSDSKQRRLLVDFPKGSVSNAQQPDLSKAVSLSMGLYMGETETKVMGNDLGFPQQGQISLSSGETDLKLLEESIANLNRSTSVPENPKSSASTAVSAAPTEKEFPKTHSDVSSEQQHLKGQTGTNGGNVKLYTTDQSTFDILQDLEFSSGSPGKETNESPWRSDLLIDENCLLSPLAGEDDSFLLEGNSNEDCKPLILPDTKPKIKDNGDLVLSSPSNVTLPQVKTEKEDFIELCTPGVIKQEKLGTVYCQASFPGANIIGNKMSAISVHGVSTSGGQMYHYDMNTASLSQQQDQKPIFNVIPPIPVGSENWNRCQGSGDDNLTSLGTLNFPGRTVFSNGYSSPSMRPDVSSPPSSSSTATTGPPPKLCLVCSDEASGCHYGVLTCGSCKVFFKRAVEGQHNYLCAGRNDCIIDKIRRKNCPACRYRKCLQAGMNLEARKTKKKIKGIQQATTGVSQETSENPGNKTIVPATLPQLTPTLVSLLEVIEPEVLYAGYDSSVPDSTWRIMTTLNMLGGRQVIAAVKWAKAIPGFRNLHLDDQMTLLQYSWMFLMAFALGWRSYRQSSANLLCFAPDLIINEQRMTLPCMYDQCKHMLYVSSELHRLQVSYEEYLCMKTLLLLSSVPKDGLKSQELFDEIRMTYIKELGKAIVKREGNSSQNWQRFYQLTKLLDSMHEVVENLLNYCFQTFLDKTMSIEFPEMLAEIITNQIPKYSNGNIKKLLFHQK
Vitamin D3 receptor (Homo sapiens), sequence (P11473 whole entry, looked up): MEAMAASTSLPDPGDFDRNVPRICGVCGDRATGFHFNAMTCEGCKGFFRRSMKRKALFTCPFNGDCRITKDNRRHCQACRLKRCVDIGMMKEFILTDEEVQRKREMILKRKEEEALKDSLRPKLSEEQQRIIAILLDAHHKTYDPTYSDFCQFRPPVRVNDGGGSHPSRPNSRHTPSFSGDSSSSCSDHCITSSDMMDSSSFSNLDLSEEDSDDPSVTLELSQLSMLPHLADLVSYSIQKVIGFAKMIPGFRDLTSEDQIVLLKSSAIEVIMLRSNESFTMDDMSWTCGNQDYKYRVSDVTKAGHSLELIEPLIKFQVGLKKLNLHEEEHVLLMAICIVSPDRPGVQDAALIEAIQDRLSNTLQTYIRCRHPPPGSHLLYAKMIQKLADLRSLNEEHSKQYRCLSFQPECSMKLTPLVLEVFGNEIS

CCCOC(=O)c1cc(O)c(O)c(O)c1
inactive: activation [1] -0.748%

Cc1cc2nc(N)sc2cc1C
inactive: activation [1] 0.811%

CCOC(=O)C(C)Oc1ccc(Oc2nc3ccc(Cl)cc3o2)cc1 (configuration not stated)
inactive: activation [1] -3.02%

CCCCCCCCCCCCN(C)C
inactive: activation [1] 2.94% | activation [2] -15.1% | Potency [3] | outcome [4] | Potency [6] | Potency [7] | Potency [8] | outcome [9] | Potency [11] | Potency [12] | activity change % (negative = inhibition) [14] -6.18% | activation [15] 0.386% | activation [16] -2.66% | max response [17] -1.36% | Potency [18] | max response [19] -0.69% | max response [20] -1.64% | max response [21] -0.417% | outcome [22]
1.32%: max response [13]
-10.4%: max response [10]
-18.8%: max response [5]

CCC[CH2][Sn]([Cl])([Cl])[CH2]CCC
inactive: activation [1] -1.2% | activation [2] -12% | Potency [12] | activation [25] -3.49% | activation [16] -11.4% | max response [17] -2.73% | Potency [18] | max response [21] -14.6%
25.9%: max response [13]
-91.3%: max response [5]
active: Potency [3] 15.8 µM | Potency [6] 3.98 µM | Potency [23] 3.98 µM | Potency [24] 1.93 µM | Potency [20] 39.8 µM

O=C(O)[C@@H]1[C@H](C(=O)O)[C@@]2(Cl)C(Cl)=C(Cl)[C@]1(Cl)C2(Cl)Cl
-1.73%: max response [10]
2.51%: max response [5]
inactive: activation [1] 7.2% | activation [2] -1.44% | Potency [3] | outcome [4] | Potency [6] | Potency [11] | Potency [12] | activation [15] -1.67% | activation [25] -0.556% | activation [16] 1.48% | max response [17] 0.99% | Potency [18] | max response [19] -22.8% | Potency [26] | max response [21] 4.23%

CSC1=N[C@@](C)(c2ccccc2)C(=O)N1Nc1ccccc1
inactive: activation [1] 1.54% | activation [2] 0.812% | outcome [9] | Potency [11] | Potency [12] | activity change % (negative = inhibition) [14] -28.6% | activation [16] -5.24% | max response [17] -0.163% | Potency [18] | max response [20] -18% | Potency [26]
25.5%: max response [10]
active: Potency [24] 6.86 µM

N#Cc1cc(Br)c(O)c(Br)c1
inactive: activation [1] 1.36% | activation [2] 4.63% | Potency [3] | outcome [4] | Potency [7] | Potency [12] | max response [23] 1.7% | activity change % (negative = inhibition) [14] 6.22% | activation [15] 5.1% | activation [25] -2.3% | activation [16] 1.12% | Potency [18] | max response [19] -28.2% | max response [20] -7.19% | Potency [26] | max response [21] -9.3% | outcome [22]
active: Potency [11] 15.8 µM | Potency [24] 61.1 µM | Potency [17] 25.1 µM
-9.47%: max response [13]
-9.28%: max response [10]
